About 83,000 compounds went through this panel and 20% of them were active in at least one assay; those are over-represented in the sample as a whole.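 Results are percent growth after 48 hours of single-concentration exposure. 100 means growth as in untreated cells, lower positive values show inhibition; negative values down to -100 show cell death.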 Values without a mark were called inactive. Calls of active or inactive are those of the source. Rule for the calls: active = growth percent below 10; inactive = the rest.
These compounds were tested on T-47D breast (assay: NCI-60 one-dose screen, 48 h (100 = growth as untreated, 0 = no growth, -100 = all killed)). Settings: 10 µM unless noted.
Cc1nn(-c2ccccc2)c(-n2ccnc2)c1/C=N/Nc1nc(-c2ccc(F)cc2)cs1 gave a growth of 31.1%.
With O=C(Nc1ccc(Br)cc1F)c1cc(Br)ccc1O the growth was -5.16% (active).
With O=C(/C=C/c1sc(Cl)nc1Cl)c1ccccc1 the growth was 98.3%.
Compound CCCCCCCCCCCCCCCCCC1OCC(COC(=O)O[C@]2(CC)C(=O)OCc3c2cc2n(c3=O)Cc3cc4ccccc4nc3-2)O1 (stereo partly drawn) has a growth of 64.6%.
COc1cc2cc(Oc3ccc(NC(=O)Nc4ccc(F)c(C(F)(F)F)c4)cc3)c(C)nc2cc1OCCN1CCOCC1 gave a growth of 21.8%.
For CCOC(=O)c1nc(Nc2ccc(C(C)=O)cc2)sc1C, the growth was 93%.
Work on COc1ccc(C2CC(c3ccc(Nc4nc(Nc5ccc(F)cc5)nc(Nc5ccc(Cl)cc5)n4)cc3)=NN2C(C)=O)cc1 (stereo not drawn) yielded a growth of 72.5%.
With CCN(CC)CCNc1nc2ccccc2c2c(=O)c3cc(Cl)ccc3sc12 the growth was 60.4%.
Compound Cc1ccc(C2CC(c3ccc(Nc4ccnc5cc(Cl)ccc45)cc3)=NN2C=O)cc1 (stereo not drawn) has a growth of 38.3%.
With N/C(=N\c1nc2ccccc2s1)NC(=O)Nc1cccc2ccccc12 the growth was 38.5%.
Compound O=C(Cc1ccc(F)c(Cl)c1)Nc1cc(C2(C(F)(F)F)CC2)nn1Cc1ccccc1 has a growth of 64.9%.
With O=C1CCC(C(=O)NCCNCCNC(=O)C2CCC(=O)N2)N1 (stereo not drawn) the growth was 85%.
In the case of C=CCNc1ccc2c3c(cccc13)C(=O)N(N1C(=O)c3cccc4cccc(c34)C1=O)C2=O, the growth is reported as 96.5%.
NCCCNc1nc2ccccc2c2c(=O)c3cccc(F)c3sc12 gave a growth of 60.3%.
Cc1ccc2sc3c(NCCN)nc4ccccc4c3c(=O)c2c1 gave a growth of 65.6%.
With CCCCN(C)N=Nc1ccc(C(N)=O)cc1 the growth was 113%.
O=C(N/N=C/[C@@H](O)[C@H](O)[C@H](O)CO)c1ccc(NC(=O)c2cccnc2)cc1 showed a growth of 96.1%.
CC(=O)CC(c1cccs1)c1c(-c2ccccc2)[nH]c2ccccc12 (stereo not drawn) gave a growth of 84.6%.
In the case of Cc1oc2nc[nH]c(=O)c2c1C(=O)/C=C/c1ccc(Br)cc1, the growth is reported as 4.69% (active).
Work on C=C1C(=O)O[C@H]2[C@H]1CC/C(COC(=O)CSCC(=O)OC/C1=C/CC[C@@]3(C)O[C@H]3[C@H]3OC(=O)C(=C)[C@@H]3CC1)=C\CC[C@@]1(C)O[C@@H]21 yielded a growth of 12.3%.
N#Cc1c(-c2ccc(Cl)cc2)nc(NCCO)[nH]c1=O showed a growth of 89.4%.
Cc1cc(-c2cc(C)c(N)cc2C)c(C)cc1N gave a growth of 90.4%.
Work on CCCCCCCCCCCCCCCCCCOc1ccccc1CC(=O)OCC[N+](CC)(CC)CC yielded a growth of 23.5%.
With FC(F)(F)c1cc(Nc2ccc3c(OCCCN4CCOCC4)cccc3n2)ccc1Cl the growth was 48.1%.
For COc1cc2cc(Oc3ccc(NC(=O)Nc4cccc(C(F)(F)F)c4)cc3)c(C)nc2cc1OCCN1CCOCC1, the growth was 30.3%.
With Cc1nc(NC(=O)COc2ccc(/C=C3\Cc4ccc(Cl)cc4C3=O)cc2)sc1C the growth was 109%.
With CCc1nnc(NC(=O)c2nnn(-c3ccccc3)c2-c2ccco2)s1 the growth was 85%.
COc1cc(C(=O)c2cc(C)c3[nH]c4ccc(C)cc4c3c2C)cc(OC)c1OC showed a growth of 39.9%.
O=c1c2cc(F)ccc2sc2c(NCCN3CCOCC3)nc3ccccc3c12 showed a growth of 84.9%.
In the case of CC(=O)OC[C@H]1OC(Sc2sc(C(=O)c3ccc(Br)cc3)c(N)c2-c2nc3ccccc3s2)[C@H](OC(C)=O)[C@@H](OC(C)=O)[C@H]1OC(C)=O (stereo partly drawn), the growth is reported as 67.4%.
For C[N+]1=C(/C=C/c2ccc(O)c3ncccc23)C(C)(C)c2ccccc21, the growth was 23.7%.
For CC(C)c1cc(C(C)C)c(S(=O)(=O)Oc2ccc(NC(=O)c3ccc(Cl)cc3)cc2)c(C(C)C)c1, the growth was 7.98% (active).
Compound CCOc1c(B(O)O)cccc1-c1nc2ccc3[nH]ncc3c2c2c1CCCC2 has a growth of 75.5%.
CC1=C([Se]CC(OC(=O)[C@@H](CSSC(C)(C)C)NC(=O)OC(C)(C)C)C(=O)NC(C)(C)C)C(=O)c2ccccc2C1=O (stereo partly drawn) was tested, and the growth was -50.3% (active).
CNC(=O)c1[nH]cc(-c2ccccc2)c1-c1cc(OC)c2c(c1OC)OCO2 was tested, and the growth was 88.7%.
C=C(C)C1CCC2(C)OC2C1 (stereo not drawn) was tested, and the growth was 117%.
Work on CSc1ncccc1C(=O)OCC(=O)Nc1oc(C)c2c(C)n[nH]c(=O)c12 yielded a growth of 103%.
With Oc1ccc(CCl)c2cccnc12 the growth was 30.3%.

From PubChem BioAssay (NCI)
